PubChem BioAssay (NCATS)
Records with an inconclusive call do not appear. Active and inactive are the calls of the source. The call rests on the fitted dose curve; in most records, active means well fitted curve in the direction sought with a large enough effect; inconclusive means small, poorly fitted or top-dose-only effect, or another doubt; inactive means no such curve, though single readings can be large; an effect the other way counts as inactive or inconclusive.

Tests used:
[1] = qHTS for Inhibitors of Plasmodium falciparum (DD2) proliferation (AID 504314);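 further: parasite DNA measured by SYBR Green fluorescence after red cell lysis; plate controls were DMSO vehicle for no effect and artemisinin wells for full effect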
How it was run: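 Normalization used 0.29 uM artemisinin as full inhibition and DMSO as baseline. Parasitized erythrocytes were exposed to compounds for 72 h (37C, 5% CO2), then lysed with saponin/Triton buffer containing SYBR Green I.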

[2] = qHTS for Inhibitors of Plasmodium falciparum (GB4) proliferation (AID 504315);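 further: 0% = DMSO vehicle and -100% = 0.29 µM artemisinin control; nearly all actives have a fitted effect of over 50% in size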
How it was run: (§1)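 Parasite growth measured as SYBR Green DNA fluorescence (ex 485, em 535 nm) after overnight lysis following 72 h culture at 37 °C, 0.3% parasitemia, 2.5% hematocrit. Values normalized against DMSO and 0.29 uM artemisinin controls, with plate-stack correction.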

[3] = qHTS for Inhibitors of Plasmodium falciparum (7G8) proliferation (AID 504316);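 further: series mostly up to about 6.7 µM; 0% = DMSO vehicle and -100% = 0.29 µM artemisinin full kill; nearly all actives have a fitted effect of over 65% in size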
How it was run: as §1

[4] = qHTS for Inhibitors of Plasmodium falciparum (HB3) proliferation (AID 504318);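 further: 0% = DMSO vehicle and -100% = artemisinin control; nearly all actives have a fitted effect of over 60% in size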
How it was run: as §1

[5] = qHTS for Inhibitors of Plasmodium falciparum (CP250) proliferation (AID 504320);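 further: plate controls were DMSO vehicle for no effect and 0.29 µM artemisinin control for full effect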
How it was run: as §1

COCCN1C=C2C(=O)C(C)(OC(=O)C3CCCC3)C(=O)C=C2C=C1c1ccsc1 (stereo not given)
inactive: Potency [1] | Potency [2] | Potency [3] | Potency [4] | Potency [5]

C#CCCOC(=O)N1C2=NC(C(=O)OC)=C(C(=O)OC)[C@@H]3N(CC=C)c4ccccc4[C@]23C[C@H]1C(=O)OC
inactive: activity, negative = inhibition [1] 5.23% [at 1.12 µM] | Potency [2] | Potency [3] | Potency [4] | Potency [5]

CC(C)[C@@H](OCc1ccccc1)[C@H](C)C=NOC[C@@H](O)[C@H]1O[C@@H]2OC(C)(C)O[C@H]2[C@@H]1O
inactive: Potency [1] | Potency [2] | Potency [3] | Potency [4] | Potency [5]
